Test results: PubChem BioAssay (NCATS)
Results filed as inconclusive are left out. Entries that show only a call come without a potency. Unmarked numbers belong to inactive results. Active and inactive are the calls of the source. Calls come from the whole dose curve; as a rule, active = well fitted inhibition curve with a large enough effect; inconclusive = small, poorly fitted or top-dose-only effect; inactive = flat fitted curve, though single readings scatter.

Key:
[1] = biological target: Glutathione peroxidase 1 (Homo sapiens) (UniProt P07203); test: Primary qHTS Assay for Inhibitors of Recombinant Selenoprotein Glutathione Peroxidase 1 (GPX1) (AID 1845191); conditions: recombinant GPX1, GR-coupled NADPH fluorescence, 15 min; series mostly up to 48.8 µM
Sequence of Glutathione peroxidase 1 (Homo sapiens) (P07203 whole entry, looked up): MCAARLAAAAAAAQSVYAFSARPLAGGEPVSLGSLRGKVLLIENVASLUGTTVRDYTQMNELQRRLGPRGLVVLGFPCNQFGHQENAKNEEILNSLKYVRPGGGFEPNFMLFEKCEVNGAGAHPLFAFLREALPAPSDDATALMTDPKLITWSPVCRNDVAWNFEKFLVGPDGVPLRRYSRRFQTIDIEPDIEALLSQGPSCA
Procedure, shortened: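 GR-coupled readout: NADPH consumption tracked by fluorescence, ex 340/em 450 nm, at t=0 and after 15 min at RT. Final mix 10 nM GPX1, 1 mM GSH, 0.5 mM CHP, 0.5 mM NADPH, 100 nM GR, 0.01% BSA, following 30 min enzyme–compound preincubation.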

[2] = biological target: Phospholipid hydroperoxide glutathione peroxidase GPX4 (Homo sapiens) (UniProt P36969); test: Primary qHTS Assay for Inhibitors of Recombinant Selenoprotein Glutathione Peroxidase 4 (GPX4) (AID 1845192); conditions: recombinant GPX4, GR-coupled NADPH fluorescence, 15 min; series mostly up to 50 µM
Sequence of Phospholipid hydroperoxide glutathione peroxidase GPX4 (Homo sapiens) (P36969 whole entry, looked up): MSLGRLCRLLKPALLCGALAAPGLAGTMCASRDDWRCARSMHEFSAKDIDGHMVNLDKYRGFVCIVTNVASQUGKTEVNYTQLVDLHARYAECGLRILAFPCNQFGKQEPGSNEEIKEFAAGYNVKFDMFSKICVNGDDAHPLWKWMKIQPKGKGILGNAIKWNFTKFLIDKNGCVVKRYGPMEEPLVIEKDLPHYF
Procedure, shortened: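 Steps: GPX4 plus compound, 30 min RT; add GR/GSH/NADPH master mix; start with cumene hydroperoxide; read 340/450 nm fluorescence at 0 and 15 min. Finals were 200 nM GPX4, 1 mM GSH, 0.5 mM CHP, 0.5 mM NADPH, 100 nM GR.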
Note: nearly all actives have a fitted effect of over 65% in size.
Potency is the fitted concentration of half-maximal effect.

Row | Structure (SMILES) | Potency [1] | Potency [2] | activity change, negative = inhibition [2]
1 | C=C1/C(=C/C=C2\CCC[C@]3(C)[C@@H]([C@H](C)CC[C@@H](O)C(C)C)CC[C@@H]23)C[C@@H](O)C[C@@H]1O | inactive | 15.8 µM (active) | 
2 | CC=CC1=C(C(=O)O)N2C(=O)[C@@H](NC(=O)[C@H](N)c3ccc(O)cc3)[C@H]2SC1 | 7.85 µM (active) | inactive | 
3 | [2H]C([2H])([2H])C(O)(CCO[C@@H](C)[C@H]1CC[C@H]2/C(=C/C=C3\C[C@@H](O)C[C@H](O)C3=C)CCC[C@]12C)C([2H])([2H])[2H] | inactive | inactive | 
4 | CCN1CCC(=C2c3ccccc3CCc3ccccc32)C1C (stereo not given) | inactive | inactive | 
5 | CCN(CC)CCS(=O)(=O)[C@@H]1CCN2C(=O)c3coc(n3)CC(=O)C[C@H](O)/C=C(C)/C=C/CNC(=O)/C=C/[C@@H](C)[C@@H](C(C)C)OC(=O)[C@@H]12 | inactive | 6.31 µM (active) | 
6 | CCCC1CC(C(=O)NC(C(C)Cl)C2OC(SC)C(OP(=O)(O)O)C(O)C2O)N(C)C1 (stereo not given) | inactive | inactive | 
7 | CCCCC(=O)O[C@]1(C(=O)COC(C)=O)CC[C@H]2[C@@H]3CCC4=CC(=O)C=C[C@]4(C)[C@H]3[C@@H](O)C[C@@]21C | inactive | inactive | 
8 | CCC1OC(=O)C(C)C(OC2CC(C)(OC)C(O)C(C)O2)C(C)C(OC2OC(C)CC(N(C)C)C2O)C(C)(O)CC(C)C2NC(COCCOC)OC(C2C)C1(C)O (stereo not given) | inactive | inactive | 
9 | CC(C)OC(=O)CCC/C=C\C[C@@H]1[C@@H](/C=C/[C@@H](O)COc2cccc(C(F)(F)F)c2)[C@H](O)C[C@@H]1O | inactive | inactive | 
10 | COc1cc2c(c(OC)c1OC)-c1c(cc3c(c1OC)OCO3)C[C@H](C)[C@@](C)(O)C2 | inactive | inactive | 
11 | CCCCCCCCCC(=O)OC1(c2ccc(Cl)cc2)CCN(CCCC(=O)c2ccc(F)cc2)CC1 | inactive | inactive | 
12 | CCCC(=O)Nc1ncnc2c1ncn2C1O[C@@H]2COP(=O)(O)O[C@H]2[C@H]1OC(=O)CCC (stereo not given in full) | inactive | inactive | 
13 | CC(C)C(=O)OCC(=O)[C@@]12OC(C3CCCCC3)O[C@@H]1C[C@H]1[C@@H]3CCC4=CC(=O)C=C[C@]4(C)[C@H]3[C@@H](O)C[C@@]12C (stereo not given in full) | inactive | inactive | 
14 | CCCCCCCCCCCCCCCCCC(=O)NCCCC[C@H](NC(=O)CC[C@@H](NC(=O)[C@H](C)NC(=O)[C@@H](C)O[C@H]1[C@H](O)[C@@H](CO)OC(O)[C@@H]1NC(C)=O)C(N)=O)C(=O)O (stereo not given in full) | inactive | inactive | 
15 | Cc1nccn1CCC(C(N)=O)(c1ccccc1)c1ccccc1 | inactive | inactive | 
16 | C[C@@H]1O[C@@H](O[C@@H]2/C=C/C=C/C=C\C=C\C[C@H](C)OC(=O)/C=C/[C@H]3O[C@@H]3C[C@H](O)C[C@]3(O)C[C@@H](O)[C@@H](C(=O)O)[C@H](C2)O3)[C@H](O)[C@H](N)[C@@H]1O | inactive |  | -18.7% [at 9.73 µM]
17 | CC[C@H]1OC(=O)C[C@@H](O)[C@H](C)[C@@H](OC2OC(C)C(O)C(N(C)C)C2O)[C@@H](CCN2CCCCC2)C[C@@H](C)C(=O)/C=C/C(C)=C/[C@@H]1CN1CCCCC1 (stereo not given in full) | inactive | inactive | 
18 | CN[C@H]1C(=O)N[C@@H]2Cc3ccc(cc3)Oc3cc4cc(c3O[C@@H]3O[C@H](C(=O)O)[C@@H](O)[C@H](O)[C@H]3NC(=O)CCCCCCCCC(C)C)Oc3ccc(cc3Cl)[C@@H](O)[C@@H]3NC(=O)[C@H](NC(=O)[C@@H]4NC(=O)[C@@H](NC2=O)c2cc(cc(O)c2Cl)Oc2cc1ccc2O)c1ccc(O)c(c1)-c1c(O[C@H]2O[C@H](CO)[C@@H](O)[C@H](O)[C@@H]2O)cc(O)cc1[C@@H](C(=O)NCCCN(C)C)NC3=O | inactive | inactive | 
19 | CC[C@H]1OC(=O)C[C@@H](OC(C)=O)[C@H](C)[C@@H](O[C@@H]2O[C@H](C)[C@@H](O[C@H]3C[C@@](C)(O)[C@@H](OC(=O)CC(C)C)[C@H](C)O3)[C@H](N(C)C)[C@H]2O)[C@@H](CC=O)C[C@@H](C)C(=O)/C=C/C(C)=C/[C@@H]1CO[C@@H]1O[C@H](C)[C@@H](O)[C@@H](OC)[C@H]1OC | inactive | inactive | 
20 | Cc1cc(O)ccc1C(C)(C)C | inactive | inactive | 
21 | O=C(O)[C@H]1OC(O)[C@H](O)[C@@H](O)[C@@H]1O (stereo not given in full) | inactive | inactive | 
22 | CN[C@@H]1[C@@H](O)[C@@H](O[C@@H]2[C@@H](O)[C@H](OC3O[C@H](CN)[C@@H](O)[C@H](O)[C@H]3O)[C@@H](N)C[C@H]2NC(=O)[C@@H](O)CN)OC[C@]1(C)O (stereo not given in full) | inactive | inactive | 
23 | Clc1ccc(CCCOCCCN2CCCCC2)cc1 | inactive | inactive | 
24 | CC(=O)c1cc2cccc(OCC(O)CNC(C)C)c2o1 (stereo not given) | inactive | inactive | 
25 | O=C(OC[C@H]1O[C@@H](OC(=O)c2cc(O)c(O)c(O)c2)[C@H](O)[C@@H](OC(=O)c2cc(O)c(O)c(O)c2)[C@@H]1O)c1cc(O)c(O)c(O)c1 | inactive | inactive | 
